We go through 35 compounds from PubChem BioAssay (NCI).

The panel holds about 79,000 compounds, 15% with a hit somewhere; the sample as a whole holds those more often. Unmarked numbers belong to inactive results. Activity calls are given as the source filed them. Cut-off read from the data, not from the text of the source: active = growth inhibition above about 70%; inactive = the rest.

Test [1] is described as follows: NCI Yeast Anticancer Drug Screen. Data for the rad50 strain (AID 155).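 Note: 0% = growth of vehicle-only cultures of the same strain.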 The settings on record: S. cerevisiae rad50 strain growth inhibition; at 50.0 µM; hits give high values. The method in brief:
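A DNA repair-deficient yeast mutant serves as the test organism; compound-induced growth inhibition is calculated against vehicle-treated cells.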

A short description of test [2]: NCI Yeast Anticancer Drug Screen. Data for the mec2-1 strain (AID 157). The note with it: S. cerevisiae mec2-1 strain, at 50.0 µM, hits give high values. The essentials:
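Strain: mec2-1 (DNA repair/cell cycle alteration). Compound exposure, then growth measured; inhibition expressed relative to vehicle.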

Test [3] is described as follows: NCI Yeast Anticancer Drug Screen. Data for the sgs1 mgt1 strain (AID 161).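 Note: 0% = growth of cultures given vehicle only.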 The settings on record: S. cerevisiae sgs1 mgt1 strain, at 50.0 µM, hits give high values. The method in brief:
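Mutant yeast exposed to compound; growth scored against vehicle-only wells.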

Test [4] is described as follows: NCI Yeast Anticancer Drug Screen. Data for the cln2 rad14 strain (AID 165).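 Note: 0% = growth equal to vehicle treated cultures.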 The note with it: S. cerevisiae cln2 rad14 strain, at 50.0 µM, hits give high values. The essentials:
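Compounds are applied to the cln2 rad14 yeast strain, and growth is then compared with that of vehicle-treated cultures to give inhibition.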

Test [5] is described as follows: NCI Yeast Anticancer Drug Screen. Data for the bub3 strain (AID 167). The note with it: S. cerevisiae bub3 mutant strain, at 50.0 µM, hits give high values. The method in brief:
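Inhibition values come from growth of compound-treated mutant yeast normalised to vehicle-treated controls.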

Test [6] is described as follows: NCI Yeast Anticancer Drug Screen. Data for the mlh1 rad18 strain (AID 175). The note with it: S. cerevisiae mlh1 rad18 strain growth inhibition; at 50.0 µM; hits give high values. The method in brief: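 Read-out is yeast growth inhibition, calculated against vehicle-only controls. The compound was applied to a strain engineered with DNA damage repair alterations.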

As for `CCOC(=O)C(C)(C)Oc1ccc2c(C)c(-c3ccc(Cl)cc3)c(=O)oc2c1`, the growth inhibition is -1.7% in test [1]; -26.4% in test [2]; -1.25% in test [3]; -41.2% in test [4]; -47.6% in test [5]; -10.9% in test [6].
As to `OCCOCn1nc(-c2ccccc2)nc1-c1cnccn1`, the growth inhibition in test [1] was -13.4%; in test [2], -4.55%; in test [3], -20.3%; in test [4], -27.9%; in test [5], -38.1%; in test [6], -24.1%.
On to `O=C(CCC(=O)Nc1ccc(Cl)cc1)CC(=O)c1ccc2ccccc2c1`, for which the growth inhibition in test [1] is -51%; in test [2], -28.9%; in test [3], -13.3%; in test [4], 8.4%; in test [5], -31.1%; in test [6] it was -29.9%.
For `C=C1SC(=Nc2ccc(Cl)cc2)N(c2nc(Cl)nc(Cl)n2)C12CCCCC2`, the growth inhibition in test [1] is -16.4%; in test [2] it was -21.1%; in test [3] it was 19.4%; in test [4] it was 14%; in test [5] it was 10.2%; in test [6], 20.6%.
In the case of `CCCCc1c(O)nc(NCCCC(N)C(=O)O)[nH]c1=O` (stereo not given), the growth inhibition was -9.55% in test [1]; -13.8% in test [2]; -7.2% in test [3]; -28.9% in test [4]; -4.6% in test [5]; -17.8% in test [6].
For `C=C1C(=O)O[C@@H]2[C@H]3[C@H](C)C(=O)C=C[C@]3(C)CC[C@@H]12`, the growth inhibition in test [1] is 21.3%; in test [2], -24.9%; in test [3] it was 39%; in test [4] it was 13.4%; in test [5] it was 8.95%; in test [6], -23.6%.
`CN(C)CC(O)c1ccc(Cl)c2ccccc12` (stereo not given): the growth inhibition in test [1] is 3.95%; in test [2], -20.9%; in test [3] it was -31.9%; in test [4], -30.1%; in test [5] it was -8.7%; in test [6] it was 1.75%.
On to `C1CSCCCSCCSCCCSC1`, for which the growth inhibition in test [1] is -15.1%; in test [2], -9.45%; in test [3], 3.6%; in test [4] it was 5.3%; in test [5] it was 0.2%; in test [6], 4.45%.
For `CCOC(=O)c1c(-c2ccc(Cl)cc2)c(C#N)c(=S)n(C2OC(COC(C)=O)C(OC(C)=O)C(OC(C)=O)C2OC(C)=O)c1C` (stereo not given), the growth inhibition was -0.4% in test [1]; -8.75% in test [2]; -1.75% in test [3]; 24.1% in test [4]; 17.5% in test [5]; 5.7% in test [6].
As for `COc1cc(NCCCN(CC(C)C)CC(C)C)c2ncccc2c1Cl`, the growth inhibition was 27.5% in test [1]; 26.1% in test [2]; 55% in test [3]; 19.8% in test [4]; 27.3% in test [5]; 38.4% in test [6].
As for `CCCC(=O)/C=C\c1ccccc1`, the growth inhibition was 21.6% in test [1]; -3.7% in test [2]; 6.55% in test [3]; -61.9% in test [4]; 3.2% in test [5]; -10.7% in test [6].
With `Nc1nc2ccc(Br)cc2s1`, the growth inhibition in test [1] was 9.3%; in test [2], 26.6%; in test [3], 35.9%; in test [4] it was 11.6%; in test [5], 32.5%; in test [6] it was 32.4%.
As for `COc1ccc(N2C(=O)C3c4[nH]c5ccccc5c4C4CCCCCCCCCCC4C3C2=O)cc1` (stereo not given), the growth inhibition in test [1] is 9.95%; in test [2], -19.6%; in test [3], -3.2%; in test [4] it was -65.3%; in test [5], -26.4%; in test [6], -4.2%.
Take `Nc1nc(Nc2ccccc2)nc(SCc2ccccc2)n1`: the growth inhibition in test [1] is 9.7%; in test [2], 5.45%; in test [3], -5.5%; in test [4] it was -33.5%; in test [5], 0.15%; in test [6], 13.7%.
`O=C(CC/[N+]([O-])=C/c1ccccc1)OCc1ccccc1`: the growth inhibition is 24.9% in test [1]; 20.8% in test [2]; 1.3% in test [3]; 12% in test [4]; 21.8% in test [5]; 52.5% in test [6].
As for `CC(C)(C)C(=O)CC(=O)C(C)(C)C.[Cu]`, the growth inhibition in test [1] was -10.2%; in test [2] it was -9.35%; in test [3], -4.2%; in test [4] it was -56.6%; in test [5], -26.4%; in test [6], 9.05%.
In the case of `COc1cc2c(cc1OC)C1=NN(c3ccccc3)C(=O)C1CC2` (stereo not given), the growth inhibition was 22.8% in test [1]; 12.6% in test [2]; 12.3% in test [3]; -7.2% in test [4]; 5.55% in test [5]; 18.8% in test [6].
With `O=C(CCCn1cnc([N+](=O)[O-])n1)NCCCn1ccnc1[N+](=O)[O-]`, the growth inhibition is -26.2% in test [1]; -19.7% in test [2]; -26.1% in test [3]; -3.45% in test [4]; -34.8% in test [5]; -7.8% in test [6].
Take `O=[N+]([O-])CC1(O)CCCCC1`: the growth inhibition in test [1] was 25.6%; in test [2] it was 9.05%; in test [3] it was 11.2%; in test [4], 7.95%; in test [5], -0.65%; in test [6], 0.9%.
`[Cl][Pt+2][Cl].[NH-]CC(C[NH-])(Cc1ccccc1)Cc1ccccc1`: the growth inhibition was -0.55% in test [1]; -13.9% in test [2]; -2.2% in test [3]; 15.1% in test [4]; -18.2% in test [5]; -38.6% in test [6].
On to `O=C(O)CCc1c(-c2ccccc2)c(-c2ccccc2)c2n1CCC2`, for which the growth inhibition in test [1] is 49.5%; in test [2], 41%; in test [3], 56.5%; in test [4], -12.6%; in test [5], 33.9%; in test [6] it was 48.9%.
Consider `CCCCS(=O)(=O)C[N+](C)(CC)CC`, for which the growth inhibition in test [1] is 34.1%; in test [2] it was -0.7%; in test [3], -5.45%; in test [4] it was -6.85%; in test [5] it was -4.65%; in test [6], 3.45%.
For `S=c1sc2c(Cl)nc(Cl)nc2n1-c1ccccc1`, the growth inhibition was -17.2% in test [1]; -4.95% in test [2]; -13.6% in test [3]; -1% in test [4]; 9.65% in test [5]; -11.2% in test [6].
`O=C(O)c1cccc2c1CCCC2`: the growth inhibition was -2.7% in test [1]; 7.35% in test [2]; -21.6% in test [3]; 0.05% in test [4]; -11.6% in test [5]; 8.05% in test [6].
`NNC(=O)CSCC(=O)NN`: the growth inhibition in test [1] is -1.9%; in test [2], -2.05%; in test [3], -3.25%; in test [4] it was -9.75%; in test [5], 1.2%; in test [6] it was -5.35%.
As to `CCCCCC[N+]12CC=C3COC(=O)C(C)(O)C(C)(O)C(C)C(=O)OC(CC1)C32` (stereo not given), the growth inhibition was 0.7% in test [1]; -6.15% in test [2]; -0.25% in test [3]; 13.7% in test [4]; -3.35% in test [5]; 7.85% in test [6].
Regarding `C=C1C(=O)[C@@]23CC[C@@H]4[C@@]5(C)CCC[C@@]4(OC5=O)C2(C)CC[C@]1(OC)C3` (stereo not given in full), the growth inhibition in test [1] was 87.2% (active); in test [2], 92.5% (active); in test [3], 88.3% (active); in test [4] it was 88.5% (active); in test [5] it was 88.4% (active); in test [6] it was 90.7% (active).
Turning to `COC(=O)c1c2c(cc3c1CCC3)CCC2`, the growth inhibition in test [1] was -21.1%; in test [2], -3.15%; in test [3] it was -31.8%; in test [4], 14.8%; in test [5], 32.9%; in test [6], -20.2%.
`COc1ccc(C2=NNC(=O)OC2c2ccccc2)cc1` (stereo not given): the growth inhibition was 29.1% in test [1]; 16.9% in test [2]; 28.2% in test [3]; -29.6% in test [4]; 26.3% in test [5]; 28.9% in test [6].
Consider `C=C(c1nc2ccc(Cl)cc2[nH]c1=O)C(O)c1ccc(C(O)C(=O)c2nc3ccc(Cl)cc3[nH]c2=O)cc1` (stereo not given), for which the growth inhibition is 5.85% in test [1]; 4.55% in test [2]; -15.6% in test [3]; -68.8% in test [4]; -1.4% in test [5]; 9.05% in test [6].
With `Nc1ncc[nH]c1=O`, the growth inhibition is -16.1% in test [1]; -4.1% in test [2]; 1.25% in test [3]; -4.1% in test [4]; 2.9% in test [5]; -20.2% in test [6].
As to `O=C(O)C1CCCN1Cc1ccc2c(c1)OCO2` (stereo not given), the growth inhibition in test [1] is -5.1%; in test [2], -19.6%; in test [3] it was -34%; in test [4], -3.5%; in test [5], -40.8%; in test [6], -36.8%.
For `CCCCOC(=O)C(=O)C(CC(C(=O)Cc1ccccc1)c1ccccc1)C(=O)C=C(C)C` (stereo not given), the growth inhibition is -0.1% in test [1]; -5.3% in test [2]; -0.7% in test [3]; -12.1% in test [4]; 27.2% in test [5]; -18.2% in test [6].
In the case of `COc1cc2c(cc1O)C(=O)CCC(C(=O)O)=C2`, the growth inhibition in test [1] is 14.2%; in test [2] it was -12.8%; in test [3] it was 3.65%; in test [4] it was -14.8%; in test [5], 2%; in test [6], 14.6%.
For the compound `CC[O-].Cc1ccc2cccc([O-])c2n1.Cc1ccc2cccc([O-])c2n1.Cc1ccc2cccc([O-])c2n1.[Ti+4]`, the growth inhibition in test [1] was -18.1%; in test [2], -5.75%; in test [3], -1.5%; in test [4], 20%; in test [5] it was -1.25%; in test [6], 4.3%.
